# Results reported in PubChem BioAssay (NCI).
# About 83,000 compounds went through this panel and 20% of them were active in at least one assay; those are over-represented in the sample as a whole.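 Plates (96-well) were seeded with cells, treated with compound at one concentration, and incubated for 48 hours before percent growth was determined.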 Unmarked numbers belong to inactive results. Activity calls are given as the source filed them. How the source made its calls: active means growth percent below 10; inactive means the rest.
# What was measured:
# Experiment in all cases: NCI-60 one-dose screen, 48 h (100 = growth as untreated, 0 = no growth, -100 = all killed)
# Details in all cases: 10 µM
# [1] = system: DU-145 prostate
# [2] = system: K-562 leukemia
# [3] = system: MALME-3M melanoma
# [4] = system: MDA-MB-231 breast
# [5] = system: RXF 393 renal
# [6] = system: SF-268 CNS
# [7] = system: SF-295 CNS
# [8] = system: SF-539 CNS
# [9] = system: UACC-257 melanoma
# [10] = system: M14 melanoma
# [11] = system: HCT-15 colon
# [12] = system: HT29 colon
# [13] = system: SNB-75 CNS
# [14] = system: SNB-19 CNS
# [15] = system: U251 CNS
# [16] = system: PC-3 prostate
# [17] = system: SK-MEL-5 melanoma
# [18] = system: UACC-62 melanoma
# [19] = system: LOX IMVI melanoma
# [20] = system: SK-MEL-28 melanoma
SMILES,growth [1],growth [2],growth [3],growth [4],growth [5],growth [6],growth [7],growth [8],growth [9],growth [10],growth [11],growth [12],growth [13],growth [14],growth [15],growth [16],growth [17],growth [18],growth [19],growth [20]
NC(=O)c1cccc(-n2ccc3cc(NC(=O)Nc4ccc(Cl)c(C(F)(F)F)c4)ccc32)n1,95%,59.3%,87.8%,75.8%,2.44% (active),76.6%,58.2%,44.2%,93.3%,78.8%,56.6%,61.9%,47.5%,71%,56.5%,53.4%,78.3%,70.9%,76.9%,79.4%
O=S(=O)(O)c1cccc(Nc2ccc3ccccc3c2)c1,109%,98.7%,88.1%,90.1%,107%,95.8%,104%,102%,89.7%,92.7%,110%,99%,78.2%,96.3%,95.5%,79%,99%,88.1%,93.4%,108%
CC(=O)C1N=NCC1c1ccccc1 (stereo not given),110%,80.4%,95.2%,97.9%,106%,104%,95.4%,103%,110%,99.3%,96.9%,105%,92.1%,99.9%,110%,95.5%,98.4%,83.8%,103%,112%
COc1cc(/C=C2\CCCC3C2=Nc2ccccc2NC3c2cc(OC)c(OC)c(OC)c2)cc(OC)c1OC (stereo not given),4.98% (active),5.35% (active),-34.9% (active),24.1%,-49.6% (active),26%,-10.8% (active),35.2%,16.3%,-0.908% (active),6.11% (active),-3.94% (active),54.5%,64.4%,-11.4% (active),38.2%,-52% (active),-32.6% (active),-62% (active),29.4%
COc1ccc(C(=O)N/N=C/c2cc(C(F)(F)F)ccc2Cl)cc1,105%,95.4%,111%,89.4%,74.9%,112%,78.2%,104%,105%,104%,73.2%,99.7%,101%,91.9%,109%,90.9%,85.5%,76.9%,92.4%,96.5%
CCCCN(CCCC)C(=O)[C@H](CC)[C@@H]1CC[C@@H](C)[C@@H]([C@H](C)[C@@H](O)[C@@H](C)C(=O)[C@H](CC)C2O[C@]3(C=C[C@@H](O)[C@]4(CC[C@@](C)([C@H]5CC[C@](O)(CC)[C@H](C)O5)O4)O3)[C@H](C)C[C@@H]2C)O1 (stereo not given in full),35.4%,14.1%,-15.8% (active),-25.3% (active),-3.81% (active),19.6%,-10.4% (active),16.9%,0.418% (active),14.2%,-5.99% (active),7.79% (active),-12.4% (active),15.3%,13.9%,4.26% (active),-92% (active),12.2%,2.12% (active),39.8%
COc1cc2cc(Oc3ccc(NC(=O)Nc4ccc(Cl)c(Cl)c4)cc3)c(C)nc2cc1OC,24.8%,12.7%,14.9%,47.8%,22.3%,43.7%,0.689% (active),38.5%,1.38% (active),25.8%,18.9%,10.9%,22.4%,28.6%,-32.3% (active),4.12% (active),-35% (active),20.4%,23.1%,44.6%
CCN(CC)CCOc1cccc2c1C(=O)c1ccccc1C2=O,100%,93.8%,115%,85.7%,79.9%,94.2%,96.8%,99.7%,94.4%,94.4%,94.6%,80.6%,86.4%,92.1%,93.4%,83.5%,93.7%,95.2%,84.1%,111%
C=CCn1c(SCC(=O)Nc2ccc(C(=O)/C=C/c3ccc(OC)cc3)cc2)nnc1-c1ccc(OC)c(OC)c1,97.7%,63.6%,110%,72.3%,84.7%,84.1%,93.5%,102%,84.6%,89.6%,83.8%,89.8%,76.4%,89%,87.4%,67.2%,62.8%,75.7%,86.5%,105%
CCOC(=O)N/N=C/c1ccc(OC)c(OC)c1,118%,99.9%,132%,106%,101%,127%,101%,112%,106%,113%,110%,104%,106%,104%,100%,104%,101%,98.7%,102%,107%
COc1cc2c(Nc3ccc(-c4ccc(N)cc4)cc3)ncnc2c(OC)c1OC,34.9%,11%,36.5%,56.9%,103%,52.6%,-33.2% (active),17.5%,43.8%,13.8%,28.8%,46.2%,82.8%,51.1%,42.6%,47.3%,-25.1% (active),7.02% (active),31.1%,75.6%
O=[N+]([O-])c1cc(Cl)cc(Cl)c1O,105%,109%,97.1%,110%,104%,100%,97.3%,89.7%,104%,96.9%,101%,97.7%,90.8%,103%,104%,103%,101%,103%,92.6%,102%
CC(=O)Oc1cc(OC(C)=O)c2ccccc2c1OC(C)=O,67%,70.5%,67.3%,67.7%,93.1%,87.9%,103%,100%,81.4%,84.1%,81.3%,92.9%,85.7%,93.8%,94%,62.6%,60.9%,89.9%,48.3%,99.5%
C=CCN(CC=C)C(=O)[C@H](CC)[C@@H]1CC[C@@H](C)[C@@H]([C@H](C)[C@@H](O)[C@@H](C)C(=O)[C@H](CC)C2O[C@]3(C=C[C@@H](O)[C@]4(CC[C@@](C)([C@H]5CC[C@](O)(CC)[C@H](C)O5)O4)O3)[C@H](C)C[C@@H]2C)O1 (stereo not given in full),53.7%,14.3%,-22.4% (active),-36.3% (active),-1.56% (active),41.7%,-16% (active),29.1%,7.88% (active),17.9%,4.64% (active),9.13% (active),-7.45% (active),14.2%,18.9%,2.56% (active),-85.2% (active),14.3%,17%,33.9%
CCOC(=O)c1cc(C(=O)c2cc(OC)cc(OC)c2)n2ncc3ccccc3c12,46.4%,5.75% (active),41.9%,42.9%,29.1%,46.9%,8.71% (active),11.5%,49%,15.7%,29.8%,2.01% (active),-10% (active),46.8%,-13.4% (active),31.7%,18.7%,41.7%,9.99% (active),63%
